Laboratory results reported in PubChem BioAssay.
Activity calls are given as the source filed them. Rule as the data show it, unless noted: active = inhibition above about 30%; inactive = the rest.

Legend:
[1] = reduced viability of SK-BR-3 breast cancer cells – cell-based, 24 h, human, pilot screen (AID 572;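 active = viability at or below 10% of carrier control in both of two separate runs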;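 also: compound exposure lasted between 18 and 24 h rather than exactly 24 h; 100% = carrier-treated control wells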); conditions: SK-BR-3 viability, CellTiter-Glo luminescence, at 10 µM, stronger effect = lower value
[2] = HUVEC growth inhibition – cell-based, human, primary screen (AID 575;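 active = viability at or below 30% in both replicate assays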;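 also: 100% = median of untreated cell wells with 0.1% DMSO on each plate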); conditions: HUVEC proliferation, CellTiter-Glo luminescence, 72 h; at 10 µM; stronger effect = lower value
[3] = H69AR cell proliferation blockers – human, duplicate replicates, primary screen (AID 580;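 active = viability at or under a set limit in both replicates, limit being median viability minus 3 SD, cut at about 48% in these data, passing the limit was not always enough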;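 also: 100% = mean luminescence of untreated wells and 0% = no signal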); conditions: H69AR lung tumor cells viability, ATP luminescence, 72 h; at 10 µM; stronger effect = lower value
[4] = MRP1 drug-resistance reversers in H69AR cells – cell-based, doxorubicin co-treatment, pilot screen (AID 601;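 active = viability loss from added drug above about 55%, and viability with drug at most 40%, in both replicates, limit read from the data, passing the limit was not always enough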); conditions: CellTiter-Glo, 72 h, at 10 µM; for differential viability (reversal): stronger effect = higher value
[5] = yeast transport mutant growth inhibition pilot in 384-well plates, post-Golgi transport modulator project (AID 636; in the data active = inhibition above about 31%); conditions: absorbance 615 nm, about 18 h, stronger effect = higher value
[6] = growth suppression of yeast trafficking mutant, preliminary HTS, modulators of trafficking downstream of Golgi apparatus project, 1536-format plate, OD 615 nm (AID 637); conditions: yeast transport mutant growth, absorbance 615 nm, 18 h; stronger effect = higher value
[7] = H69AR cells + 2 uM doxorubicin, measured here: viability with 2 uM doxorubicin, stronger effect = lower value
[8] = H69AR cells, compound alone cytotoxicity

SMILES	viability [1]	viability [2]	viability [3]	differential viability (reversal) ([4]; H69AR cells + 2 uM doxorubicin)	viability [4, 7]	viability [4, 8]	inhibition [5]	inhibition [6]
N#Cc1c(NCc2ccccc2)ccnc1NCc1cccnc1	78% (inactive)	59.2% (inactive)	98.6% (inactive)	4.3% (inactive)	94.3%	98.6%	-6.08% (inactive)	-0.55% (inactive)
Cc1nc2ccc(S(=O)(=O)NCC(=O)N3CCCCC3)cc2s1	116% (inactive)	100% (inactive)	87.4% (inactive)	2.37% (inactive)	85%	87.4%	-2.99% (inactive)	0.16% (inactive)
Cc1ccc2[nH]c3c(=O)n(CCCN4CCN(C)CC4)cnc3c2c1	115% (inactive)	99.9% (inactive)	95.5% (inactive)	2.28% (inactive)	93.2%	95.5%	-4.67% (inactive)	0% (inactive)
COC(=O)Nc1nc2ccc(C(=O)c3ccccc3)cc2[nH]1	109% (inactive)	44.3% (inactive)		-47.3% (inactive)	73.4%	26.1%	42.3% (active)	90.2% (active)
O=C(CSc1nc2cc(S(=O)(=O)N3CCOCC3)ccc2o1)NC1CCCc2ccccc21 (centres undefined)	61% (inactive)	84.7% (inactive)		-4.17% (inactive)	74.4%	70.2%	-3.6% (inactive)	-5.82% (inactive)
O=C(Nc1ccc2[nH]c3c(c2c1)CCCC3)c1ccco1	82% (inactive)	73.1% (inactive)		-3.58% (inactive)	66.7%	63.1%	-8.67% (inactive)	-2.73% (inactive)
CC[C@]1(O)CC2CN(CCc3c([nH]c4ccccc34)[C@@](C(=O)OC)(c3cc4c(cc3OC)N(C=O)[C@H]3[C@@](O)(C(=O)OC)[C@H](OC(C)=O)[C@]5(CC)C=CCN6CC[C@]43[C@@H]65)C2)C1 (some centres undefined)	104% (inactive)	34.6% (inactive)		-27% (inactive)	53.5%	26.5%	-0.91% (inactive)	-3.67% (inactive)
O=C(c1cc2nc(-c3ccco3)cc(C(F)(F)F)n2n1)N1CCN(c2ccccn2)CC1	101% (inactive)	66.5% (inactive)		-11.9% (inactive)	66.1%	54.3%	-3.2% (inactive)	0.18% (inactive)
COC(=O)c1[nH]c2ccc(C)cc2c1NC(=O)CN1CCCC(C)(C)C1	125% (inactive)	77.6% (inactive)		-3% (inactive)	42.2%	39.1%	-5.87% (inactive)	4.91% (inactive)
Oc1c(I)cc(Cl)c2cccnc12	84% (inactive)	8.13% (active)		-10.4% (inactive)	46.2%	35.8%	4.55% (inactive)	8.83% (inactive)
COc1ccc(CSCCN)cc1Cl	113% (inactive)	105% (inactive)		-18.3% (inactive)	57.5%	39.2%	-7.33% (inactive)	-2% (inactive)
CCn1c(=N)n(CC(=O)c2ccco2)c2ccccc21	95% (inactive)	95.5% (inactive)		-38.3% (inactive)	73.2%	34.9%	-5.2% (inactive)	-4% (inactive)
COC(=O)C1=C(C)NC(C)=C(C(=O)OC)C1c1ccccc1[N+](=O)[O-]	91% (inactive)	46.7% (inactive)		11.9% (inactive)	2.41%	14.3%	1.04% (inactive)	-2.67% (inactive)
O=S1(=O)Nc2c(ccc3cccnc23)-c2ccccc21	122% (inactive)	8.06% (active)		-6.77% (inactive)	56%	49.2%	-7.5% (inactive)	9.84% (inactive)
O=C(CC(SCCO)c1ccc2c(c1)OCO2)c1ccco1 (centres undefined)	77.5% (inactive)	95% (inactive)		-17.8% (inactive)	59.3%	41.5%	-7.57% (inactive)	-3.65% (inactive)
COc1cc2cc(C(c3nnnn3C3CCCC3)N3CCCCCC3)c(=O)[nH]c2cc1OC (centres undefined)	114% (inactive)	92.3% (inactive)		-0.62% (inactive)	59.7%	59.1%	-3.87% (inactive)	-2.91% (inactive)
N#Cc1c(N2CCCC2)nc(N)c2c(N)nc(N3CCCC3)cc12	82% (inactive)	68.2% (inactive)		-29% (inactive)	75.2%	46.3%	-0.13% (inactive)	-2.3% (inactive)
CC(C)CCn1c(SCC#N)nc2c(sc3ccccc32)c1=O	102% (inactive)	41.2% (inactive)		2.2% (inactive)	53.6%	55.8%	-2.24% (inactive)	-7.14% (inactive)
COc1ccc(-c2ccc(-c3noc(-c4ccccc4OC)n3)c(OC)n2)cc1	62% (inactive)	63.9% (inactive)		-2.01% (inactive)	64.9%	62.9%	-4.59% (inactive)	18.9% (inactive)
COc1ccccc1Nc1nc(N)nc(-c2cc3ccccc3o2)n1	91% (inactive)	78.4% (inactive)		-26.4% (inactive)	75.7%	49.3%	-2.97% (inactive)	-4.55% (inactive)
Cc1cccc(OCC(=O)Nc2cc(C)ccc2O)c1	105% (inactive)	75.3% (inactive)		-14% (inactive)	51.4%	37.4%	-6.16% (inactive)	0.18% (inactive)
O=C(Nc1ccccc1-c1nc2ccccc2o1)c1ccc2c(c1)OCCO2	112% (inactive)	66.7% (inactive)		-12.7% (inactive)	48.4%	35.7%	-3.64% (inactive)	-4.44% (inactive)
COc1cc2c(cc1NC(=O)CSc1nnc(Cc3cccs3)n1C)oc1ccccc12	74% (inactive)	54.4% (inactive)		-12.1% (inactive)	59.9%	47.8%	11.5% (inactive)	4.36% (inactive)
